Only some compounds are listed: those with a hit (about 14% of all), similar ones and a draw of the others.
Pf growth 48h: inhibits P. falciparum growth in the first generation, 48 h; P. falciparum luciferase growth in erythrocytes, 48 h; Potency, µM (series often up to 28.7 µM), usual class: inhibitors; actives 5.9% (n = 310,000)
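Read-out is firefly luciferase luminescence from an integrated reporter in P. falciparum, so falling signal marks reduced parasite growth. Infected erythrocytes were at 2% hematocrit and 0.1% parasitemia (final) in Albumax-supplemented RPMI 1640.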
HCMV antiviral: human cytomegalovirus inhibition; HFF cells, HCMV-luciferase reporter, 72 h; active compounds read low; actives 4.5% (n = 410,000); activity change, negative = inhibition, % at 57.5 µM; AID 1259415; in the data active = activity change below about -60%; inconclusive = no clear call, values can overlap the other calls; inactive = above about -39%
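Two-dose cell screen: HFF monolayers treated with compounds and infected with luciferase-expressing HCMV at 1 PFU/cell, 72 h at 37C, then lysed for luciferase measurement.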
HCV inhibitor: inhibitors of hepatitis C virus infection; Potency, µM (titrated, usually from 41.8 µM), actives largely listed as inhibitors; actives 3.4% (n = 340,000); AID 651820; Huh7.5.1 HCVcc-Cre infection, luciferase reporter, 44 h
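Cells (1,000/well) were plated 4 h before compound, then infected with HCVcc-Cre virus (~0.5 moi). After 44 h further culture, infection was read as luciferase luminescence following a 15 min substrate incubation at room temperature.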
LASV entry inh: inhibitors of Lassa virus binding or cell entry | Lassa virus pseudotype entry inhibition, cell reporter | Potency, µM (series often up to 37.9 µM), usual class: inhibitors | actives 1.2% (n = 300,000) | AID 540256; calls by dose curve; tested in HEK293 cells; note: nearly all actives have a fitted effect of over 50% in size
Marburg entry inh: blocks Marburg virus binding to or entry into cells; actives 1.8% (n = 300,000); Marburg virus pseudotyped entry inhibition, cell reporter; Potency, µM (doses to about 37.8 µM), usual class: inhibitors; calls by dose curve; tested in HEK293 cells
Pf growth 96h: P. falciparum growth inhibition at 96 hours | P. falciparum luciferase reporter growth, 96 h | Potency, µM (highest dose often 28.7 µM), usual class: inhibitors | actives 6.9% (n = 320,000)
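Infected RBCs, 2% Hct / 0.05% parasitemia final; luciferase-reporter P. falciparum; cpd 96 h, 37 C, 5% CO2; luciferase detection reagent; luminescence.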
A number is an active result; – = inactive; ? = inconclusive; · = no result shown; ! = not active in a repeat; [ ] = remark or other dose. Unless noted, calls come from the whole dose curve; as a rule, active = well fitted inhibition curve with a large enough effect; inconclusive = small, poorly fitted or top-dose-only effect, or another doubt; inactive = no such curve, though single readings can be large or run the other way.

SMILES | Pf growth 48h | HCMV antiviral | HCV inhibitor | LASV entry inh | Marburg entry inh | Pf growth 96h
Cc1ccc(Sc2ncccc2C(=O)NCc2cc([N+](=O)[O-])ccc2O)c(C)c1 | – | – | – | · | · | ?
COc1ccc(-c2c3c(nc4sc(C(=O)Nc5cc(C)on5)c(N)c24)CCC3)cc1 | 4.15µM | ? | ? | ? | – | –
CC(NC(=O)/C(C#N)=C/c1cn[nH]c1-c1ccccc1)c1ccccc1 (stereo not drawn) | – | – | ? | 11µM | ? | ?
CC(=O)Nc1cccc(OCCCNC(=O)c2ccc(C(C)(C)C)cc2)c1 | – | – | 10µM | · | · | ?
Cc1ccc(OCC(=O)N2CCCc3ccccc32)cc1 | ? | – | – | – | – | –
NC(=O)COc1ccc(NC(=O)CC23CC4CC(CC(C4)C2)C3)cc1 | – | – | – | · | · | –
Cn1c(=O)c2cc(NC(=O)NCCc3cccs3)ccc2n1Cc1ccccc1 | · | -76.8 | · | · | · | ·
N=c1n(Cc2ccccc2Cl)c2ccccc2n1CC(O)c1ccco1 (stereo not drawn) | ? | – | – | ? | – | –
Clc1ccc(CN2CCC(Cc3ccccc3)CC2)cc1 | – | – | – | – | ? | 8.28µM
COc1ccccc1CNS(=O)(=O)c1cc(-c2cc(C)no2)ccc1C(C)C | ? | – | ? | ? | ? | –
ON=C1c2ccccc2-c2ccc(F)cc21 | · | – | ? | – | – | ·
CCOC(=O)N1CCN(C(=O)/C(=C/c2ccc(N(C)C)cc2)NC(=O)c2ccccc2)CC1 | ? | ? | – | · | · | ?
CCOc1cc(/C=C/C(=O)OCC(=O)NC2CCS(=O)(=O)C2)ccc1OCc1ccccc1 (stereo not drawn) | – | – | 13µM | – | – | –
O=C(NCc1ccccc1Cl)c1ccc2c(c1)nnn2C1CCCC1 | · | – | · | – | · | ·
CSc1ccc(Cn2c(C)c(C(=O)NCc3cccc(Cl)c3)sc2=O)cc1 | · | – | · | · | · | ·
CN1CCN(NC(=O)c2cn(-c3ccccc3)nc2-c2ccc(OC(F)F)cc2)CC1 | ? | – | – | – | 7.08µM | ?
Cc1ccc(CCSc2ccc(C(C)C)cc2)cn1 | – | – | – | ? | – | 12µM
O=C1NC(=O)C2(Cc3ccccc3N3CCCC32)C(=O)N1c1cccc(Cl)c1 (stereo not drawn) | – | – | – | – | – | 2.3µM
Cc1ccc(OCc2nnc(SCC(=O)N3CCc4ccccc43)n2C)cc1 | · | – | – | – | – | ·
CCC(C(=O)NC(C)(C)C)N(Cc1cccs1)C(=O)CNS(=O)(=O)c1ccccc1 (stereo not drawn) | 2.3µM | – | – | · | · | –
COc1ccc(NC(=O)CN(C)C(=O)c2cccc(S(=O)(=O)N3CCN(Cc4ccccc4)CC3)c2)cc1 | – | · | ? | ? | ? | –
CN=C(NC#N)NCCSCC1N=CN=C1C (stereo not drawn) | · | · | · | · | – | ·
CC1(C)C(O)=C(c2nc3ccccc3[nH]2)C(=N)N1c1ccccc1 | ? | – | ? | – | – | 8.28µM
Cc1nc2ncccn2c1-c1csc(Nc2ccc(S(N)(=O)=O)cc2)n1 | ? | – | – | · | · | –
CCc1ccc(-c2cc(C(F)(F)F)n3nc(C(=O)Nc4cnn(Cc5ccc(C)cc5)c4)cc3n2)s1 | · | · | 11µM | ? | 9.2µM | 4.7µM
SMILES | Pf growth 48h | HCMV antiviral | HCV inhibitor | LASV entry inh | Marburg entry inh | Pf growth 96h
Clc1cccc(-n2cc(-c3ccccc3)c3c(NC4CCCC4)ncnc32)c1 | · | – | · | – | · | ·
CCOC(=O)[C@]12CCCC=C1N(Cc1ccc3c(c1)OCO3)C(=O)[C@H](CC(=O)NCCCN1CCCC1=O)C2 | · | – | · | · | · | ·
COc1ccc(CNC(=O)c2ccc3c(=O)n(-c4ccccc4)c(=O)[nH]c3c2)cc1 | – | · | ? | ? | – | ?
CC1=C(C(=O)Nc2ccc(C)cc2C)C(c2ccccc2F)n2nc(SCC(=O)c3ccc(C)cc3)nc2N1 (stereo not drawn) | · | – | · | – | · | ·
N#Cc1ccc(NC(=O)N2CCC(c3nc4c(nnn4Cc4cccc(Cl)c4)c(=O)[nH]3)CC2)cc1 | ? | – | – | – | – | 7.38µM
Cc1ccc2onc(CNC(=O)Nc3ccccc3C#N)c2c1 | · | – | · | ? | · | ·
Cc1ccc(-c2nnc(Nc3ccc(Br)cc3)c3ccccc23)cc1S(=O)(=O)N1CCCCC1 | · | – | · | ? | · | ·
Cc1c(C(=O)N/N=C/c2ccc(Cl)cc2)[nH]c2ccc(Cl)cc12 | – | -89 | ? | · | · | ?
O=S(=O)(NCc1cccnc1)c1ccc(Cl)c2ccccc12 | – | – | – | – | ? | –
Cc1ccc(CNC(=O)c2cc(=O)c3cc(C)cc(C)c3o2)cc1 | · | – | · | – | ? | ·
c1cn(-c2ncnc3sc4c(c23)CCCC4)cn1 | – | -69.8 | – | – | – | 0.165µM
C=CCN=C1NN=C(c2ccc3c(c2)OCCO3)CS1 | – | – | – | 0.461µM | 0.92µM | –
Cc1cccc(OC(C)C(=O)Nc2cc(S(=O)(=O)N3CCCCC3)ccc2C)c1 (stereo not drawn) | 9.28µM | – | ? | ? | – | ?
O=C1CSC(c2c(F)cccc2Cl)N1c1cccc(F)c1 (stereo not drawn) | ? | – | – | – | – | 12µM
O=CNc1cc(-c2ccc(C(=O)NC3CC3)cc2)cn2c(-c3ccc(F)cc3)cnc12 | · | – | · | · | · | ·
CC[C@]12c3[nH]c4ccc(Cl)cc4c3CCN1C(=O)[C@@H](CC(=O)NCCC1=CCCCC1)C[C@@H]2C(=O)N1CCN(C(=O)c2ccco2)CC1 | · | ? | 32µM | · | – | ·
Cc1ccc2oc(=O)c3cnn(CC(=O)N4CCN(c5cc(Cl)ccc5C)CC4)c3c2c1 | · | – | · | – | – | ·
Cc1csc(NC(=O)c2cc3c(s2)CCCCC3)n1 | – | ? | ? | 2.2µM | ? | ·
COC(=O)[C@@]1(Cc2ccc(OC)cc2)[C@H]2c3cc(C(=O)N(C)C)n(CCc4ccc(OC)c(Br)c4)c3C[C@H]2CN1C(=O)c1ccccc1 | 2.1µM | · | –[8.37 µM] | ? | ? | 2.1µM
CCC(C)n1c(=N)c(S(=O)(=O)c2ccccc2)cc2c(=O)n3ccccc3nc21 (stereo not drawn) | · | – | · | – | – | ·
CCC(=O)Nc1nnc(SCC(=O)Nc2ccc3c(c2)OCCO3)s1 | – | – | – | – | – | –
Cc1cccc(N2CCN(C(=O)c3cc(S(=O)(=O)N4CCC(C)CC4)cn3C)CC2)c1C | · | ? | · | – | · | ·
C=CCO[C@@H]1C=C[C@@H](c2ccccc2)O[C@@H]1COC | · | · | · | · | – | ·
O=C1CSC(c2ccccc2F)N1c1ccccc1 (stereo not drawn) | – | – | ? | – | – | 8.3µM
C/C(=N\NC(=O)c1cc(-c2cccnc2)nc2ccccc12)c1ccccc1O | 6.6µM | -102 | 4µM | ? | 10µM | ?
CCCCn1c(SCC(=O)Nc2cc(C(F)(F)F)ccc2Cl)nnc1C(CC)N(C)C (stereo not drawn) | 8.28µM | ? | ? | – | ? | ?
O=S1(=O)CC(N2CCN(Cc3ccccc3F)CC2)CN1Cc1cn(Cc2ccc(F)cc2)nn1 (stereo not drawn) | · | – | · | · | · | ·
